Laboratory results: the supplement of paper PMC6555819

Key:
Assay in all cases: PBM binding z-score (relative to random genomic background probes); higher = stronger binding; sequences stand for … in GC…GCGATTGACAGCGTAGAATGAAGG
[1] = tested on: RARb homodimer (NR concentration 270 nM)
Outline: (§1)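 For binding z-scores, the reference was random background probes on custom Agilent 4×180K protein-binding microarrays. These arrays were incubated 1 h with ligand-free nuclear receptor dimers in PBS pH 7.4, 2% milk, 0.02% Triton X-100, 1 mM DTT, 0.2 mg/mL BSA and 0.4 mg/ml salmon testes DNA. Fluorescence was scanned after antibody detection of each partner (one per run) and regression-normalized.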

[2] = tested on: RARg:RXRa (NR concentration 270 nM, RXRa partner concentration 90 nM)
Outline: as §1

[3] = tested on: RARg homodimer (NR concentration 270 nM)
Outline: as §1

[4] = tested on: RXRa DBDmut IVT, anti-RXR (DBD mutation: RXRa K156A/R161A, NR concentration 90 nM)
Outline: as §1

[5] = tested on: RXRa homodimer (NR concentration 180 nM)
Outline: as §1

[6] = tested on: THRa:RXRa (NR concentration 90 nM, RXRa partner concentration 90 nM)
Outline: as §1

[7] = tested on: THRa homodimer (NR concentration 90 nM)
Outline: as §1

[8] = tested on: VDR homodimer (NR concentration 270 nM)
Outline: as §1

Sequence | PBM binding z-score [1] | PBM binding z-score [2] | PBM binding z-score [3] | PBM binding z-score [4] | PBM binding z-score [5] | PBM binding z-score [6] | PBM binding z-score [7] | PBM binding z-score [8]
CTCGAAAGGTCGGTTGTGGTGAGTATACGGATAA | 1.92 | 2.21 | 2.35 | 1.08 | 1.79 | 2.66 | 0.291 | 0.903
AGTCAAAGTTCACTAGGTATCGTAAGATTCAGCT | 3.71 | 4.66 | 5.74 | 4.28 | 3.72 | 1.51 | -0.258 | 4.12
CTCGAAAGGTCGCGCTCAGGTGAGTATACCAAAC | 3.47 | 5.54 | 4.9 | 2.28 | 5.79 | 4.23 | 1.01 | 1.35
CATACTGGGCCATTCAGAGGTCATTGATCATATG | 4.15 | 4.52 | 3.48 | 1.39 | 3.85 | 3.21 | 1.4 | 3.67
TCATATAGGCAAATGCTAGGTGAAAGTCCGATCT | 0.285 | 0.0737 | 0.0347 | 1.15 | 0.445 | 0.84 | 0.227 | -0.285
TCGAGTAGGTTAGTCGGTGCATTCAGCCAACATA | -0.0982 | -0.434 | -0.407 | 0.415 | -0.152 | -0.374 | -0.377 | 0.902
CGTCCAAGCTCAATGCTAGGTCAGTGAAAGCATT | 1.84 | 0.587 | 0.598 | -0.0158 | -0.025 | 1.09 | 0.344 | -0.453
